Assay outcomes from PubChem BioAssay.
Sampled rows, rich in hits. Any-hit rate of the full collection: about 14%.
LASV entry inh: Lassa virus entry inhibition | Lassa virus pseudotype entry inhibition, cell reporter | Potency, µM (doses to about 37.9 µM), without a hit: at the top dose activity change, negative = inhibition, most hits filed as inhibitors | hit rate 1.2% among 300,000; calls by dose curve; tested in HEK293 cells; also: potency is read from the fitted curve at half-maximal effect; nearly all actives have a fitted effect of over 50% in size
Marburg entry inh: Marburg virus entry inhibition; Marburg virus pseudotyped entry inhibition, cell reporter; Potency, µM (highest dose often 37.8 µM), without a hit: top-dose activity change, negative = inhibition, usual class: inhibitors; hit rate 1.8% among 300,000; calls by dose curve; tested in HEK293 cells; also: potency is read from the fitted curve at half-maximal effect
Pf growth 48h: inhibits P. falciparum growth in the first generation, 48 h; P. falciparum luciferase growth in erythrocytes, 48 h; Potency, µM (doses to about 28.7 µM), without a hit: at the top dose activity change, negative = inhibition, actives largely listed as inhibitors; hit rate 5.9% among 310,000; also: potency is read from the fitted curve at half-maximal effect
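Firefly luciferase activity from engineered P. falciparum reports growth; inhibitors lower the luminescent signal. Cultures contained 2% hematocrit erythrocytes at 0.1% final parasitemia.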
HCMV antiviral: inhibitors of human cytomegalovirus | HFF cells, HCMV-luciferase reporter, 72 h; hits give low values | activity change, negative = inhibition, % at 57.5 µM | hit rate 4.5% among 410,000 | AID 1259415; in the data active = activity change below about -60%; inconclusive = no clear call, values can overlap the other calls; inactive = above about -39%
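Inhibition of viral replication was scored as loss of reporter luminescence in HFFs infected with HCMV-luciferase (MOI 1 PFU/cell) for 72 h; compounds tested at 2 doses, normalized to buffer and Salinomycin controls.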
Pf growth 96h: P. falciparum growth inhibition at 96 hour, primary screen for plastid delayed-death inhibitors; P. falciparum luciferase reporter growth, 96 h; Potency, µM (series often up to 28.7 µM), for inactives: top-dose activity change, negative = inhibition, most hits filed as inhibitors; hit rate 6.9% among 320,000; AID 504834; also: potency is read from the fitted curve at half-maximal effect
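Compounds incubated with erythrocytes infected by luciferase-expressing P. falciparum (2% hematocrit, 0.05% parasitemia final) for 96 hours, 37 C in 5% CO2. Growth inhibition scored as decreased luciferase luminescence.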
HCV inhibitor: inhibitors of hepatitis C virus infection; Huh7.5.1 HCVcc-Cre infection, luciferase reporter, 44 h; Potency, µM (series often up to 41.8 µM), inactives show top-dose activity change, negative = inhibition, hits mostly inhibitors; hit rate 3.4% among 340,000; also: potency is read from the fitted curve at half-maximal effect
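Infectious HCV cell culture screen: compound-treated cells (1,000/well, pre-plated 4 h) are infected with HCVcc-Cre at roughly 0.5 moi and grown 44 h. Infection is quantified by luciferase signal after 15 min substrate incubation at room temperature.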
Numbers without * were called inactive; u = inconclusive; x = no result given; + = active, no number; [ ] = dose if it differs, or a comment. Unless noted, calls follow the shape of the dose curve; as a rule, active = well fitted inhibition curve with a large enough effect; inconclusive = small, poorly fitted or top-dose-only effect, or another doubt; inactive = no such curve, though single readings can be large or run the other way. % is scaled to controls: 0 for no effect and ±100 for the full control effect.

SMILES	LASV entry inh	Marburg entry inh	Pf growth 48h	HCMV antiviral	Pf growth 96h	HCV inhibitor
CCc1cc(C(=O)Nc2c(C)nn(Cc3ccccc3Cl)c2C)no1	u	u	x	-14.2	x	x
COc1ccccc1C(=O)Nc1ccc(N2CCCCC2)cc1	u	7.94µM*	x	-8.3	109.5%	14.6%
Brc1ccccc1Cn1c(-c2cscn2)nc2ccccc21	-5.7%	-5.6%	x	-37.3	10.4µM*	u
Cc1cc(C(=O)NCCCN(C)C)c2ccccc2n1	x	x	20.1%	-16.0	25.1%	23.9%
CC(C)CN(CCCNC(=O)CN1C(=O)COc2ccc(S(=O)(=O)N3CCCC3)cc21)CC(C)C	x	x	11.7µM*	-19.8	u	2.5%
CC(C)[C@@H](CSc1ccccc1)N1CCN(Cc2ccccc2)CCC1=O	x	x	14.7µM*	0.1	-7.9%	-4.0%
Cc1cccc(C(=O)NC(=S)Nc2ccc(N3CCOCC3)cc2)c1	-16.8%	6.7%	7.0%	-13.5	u	-19.5%
Cc1noc(C)c1COc1ccc(C(=O)NCc2ccccn2)cc1	-4.2%	-0.3%	1.2%	88.8	9.28µM*	16.2%
COC(=O)c1c(NC(=O)C(Cl)Cl)sc2c1C(C(=O)OC)CC2 (stereo not drawn)	x	x	-1.2%	-61.8*	-24.1%	u
COc1cc(O)c(C(CCN2CCN(c3ccccc3)CC2)c2cc(OC)c(OC)c(OC)c2)c(OC)c1 (stereo not drawn)	x	x	1.31µM*	17.6	0.928µM*	-22.0%
O=C(NC(CSSCC(NC(=O)c1ccccc1)C(=O)O)C(=O)O)c1ccccc1 (stereo not drawn)	x	x	28.7%	-18.0	43.3%	1.58µM*
COc1ccccc1NC(=O)OC[C@@H]1CSCCS(=O)(=O)N1	x	u	x	-19.8	x	x
O=C(c1ccco1)N1CCN(C(c2ccc(Cl)cc2)c2nnnn2Cc2ccccc2)CC1 (stereo not drawn)	-21.2%	-7.5%	11.7µM*	19.0	10.4µM*	-15.1%
CC(C)(C)c1ccc(N/N=C(\C#N)S(=O)(=O)C(C)(C)C)cc1	u	10µM*	u	u	-19.2%	u
CSc1ccc(CCNc2ncnc3onc(-c4ccc(Cl)cc4)c23)cc1	-16.9%[46.1 µM]	x	x	u	x	x
C/C(=N\NC(=O)c1c[nH]c2ccccc12)c1ccco1	u	27.1%	x	237.6	-31.6%	-5.2%
Cc1cc(NC(=O)CCC(=O)N(Cc2ccco2)C(C(=O)NC2CCCCC2)c2ccccc2)no1 (stereo not drawn)	-15.8%	-18.2%	u	-7.0	0.3%	-27.2%
CNC(=O)c1ccc(CN(C)C(=O)/C=C/c2ccc(S(=O)(=O)N3CCCCCC3)cc2)cc1	x	x	x	-84.4*	x	x
CC(C)c1nc(N2CCN(C(=O)c3ccco3)CC2)c(C#N)c2c1COC(C)(C)C2	-24.2%[46.1 µM]	u	u	u	u	u
CCOc1ccc(S(=O)(=O)NCCc2csc3nc(-c4cccc(C)c4)nn23)cc1	-1.1%[46.1 µM]	x	x	-8.5	x	x
CC1CN(S(=O)(=O)c2cccc(C(=O)OCC(=O)NCc3ccccc3)c2)CC(C)O1 (stereo not drawn)	x	x	u	-3.4	u	17.6%
C=C1CCC2C(C)(C)[C@H](O)CC[C@@]2(C)[C@@H]1COc1cc(=O)oc2ccccc12 (stereo partly drawn)	u	u	u	x	14.7µM*	-7.9%
C=C[C@@H](C)N(Cc1ccc(OC)cc1)S(=O)(=O)N(Cc1ccccc1)[C@H](C=C)C(C)C	x	x	3.29µM*	-26.6	u	14.4%
O=C(N/N=C/c1cccc(Oc2ccccc2)c1)c1ccncc1	1.0%	-3.4%[46.1 µM]	6.7%	15.7	3.7µM*	7.7%
OCCCc1ccc(O)c(O)c1	x	x	40.9%	0.1	u	-11.5%
SMILES	LASV entry inh	Marburg entry inh	Pf growth 48h	HCMV antiviral	Pf growth 96h	HCV inhibitor
COc1cccc(CNc2nc3cc(C(C)=C(C)C)sc3c(=O)n2C)c1	x	x	x	11.3	x	x
Cc1ccccc1OCC(=O)NCc1ccccc1	-21.5%	-6.8%[46.1 µM]	20.2%	32.5	3.7µM*	10.3%
S=c1[nH]c(-c2ccc(Br)cc2)cn1CCc1ccccc1	-21.0%	-1.0%[46.1 µM]	u	14.1	13.1µM*	-15.1%
O=C(Nc1ccc(Cl)c([N+](=O)[O-])c1)c1ccc(NCCCN2CCOCC2)c([N+](=O)[O-])c1	-2.1%	6.51µM*	14.7µM*	-20.5	u	2.24µM*
CC1(C(=O)NS(=O)(=O)c2ccc(Cl)s2)CCN1C(=O)C1(c2ccccc2)CCCC1 (stereo not drawn)	x	x	x	18.7	x	x
COc1ccc(CCNc2ncnc3sccc23)cc1OC	u	u	-25.2%	-89.2*	-25.8%	u
CCOc1cc(N2CCOCC2)c(OCC)cc1NC(=O)c1c(-c2ccccc2Cl)noc1C	u	u	5.86µM*	3.3	u	u
COCc1cc(=O)[nH]c(SCCS(=O)(=O)c2ccc(C)cc2)n1	10.4%	u	2.33µM*	13.0	-2.1%	11.9%
COc1ccc(-n2c(C)c(C(C)=O)c(C(C)=O)c2C)cc1OC	-26.1%	-27.2%	-21.6%	3.3	4.1%	-1.3%
CCC1CN(S(=O)(=O)c2cc(-c3onc(C)c3C)ccc2C)c2cc(Cl)ccc2O1 (stereo not drawn)	-25.2%[46.1 µM]	x	x	-66.9*	x	x
Cc1ccc(S(=O)(=O)N2CCOCC2)cc1-c1n[nH]c(=S)n1-c1ccccc1	x	x	-10.4%	-18.2	-13.1%	9.4%
CCOC(=O)C1(Cc2cccc(F)c2)CCN(Cc2nc(CC)[nH]c2C)CC1	-6.0%	u	3.29µM*	-35.3	42.2%	u
CCOC(=O)C1CCN(Cc2ccc(OC)c(OCc3ccccc3)c2)CC1	x	x	29.7%	8.4	11.7µM*	u
COc1ccc(-c2oc3ccc(N4CCOCC4)cc3c2C#CCO)cc1	x	x	x	-67.0*	x	u
COc1ccccc1N(C)S(=O)(=O)c1ccc(Cl)c(C(=O)N2CCC2)c1	-27.5%[46.1 µM]	-12.7%	u	-31.2	5.2%	-0.6%
O=C(Nc1ccccc1C(=O)N1CCCCC1)c1ccccc1C(F)(F)F	0.0%	-3.7%	u	-2.3	2.6%	x
CCCC(=O)NCc1ccncc1	x	x	2.3%	-12.9	18.6%	x
CCOC(=O)c1c(O)c2ccccc2oc1=O	x	x	4.6%	21.2	10.7%	20.7%
O=C(CC1C(=O)NCCN1Cc1ccccc1)NC1CCCCC1 (stereo not drawn)	x	x	x	6.5	x	x
CCOc1ccc(CNC(=O)c2ccc3c(c2)sc2nc(-c4ccccc4)cn23)cc1	26.6%[46.1 µM]	x	x	x	x	x
Cc1ccc(N2CCN(S(=O)(=O)c3nnc(NC(=O)c4cccc(F)c4)s3)CC2)cc1	10.0%[46.1 µM]	x	x	9.4	x	x
Clc1cccc(CNc2nnnn2-c2ccccc2)c1	-2.4%	u	u	-83.8*	14.7µM*	u
